About 7,900 targets were measured; listed, in parts, are those with a hit and a random draw of the rest. About 0.6% of all pairs of compound and target were hits.
Columns and labels:
Test in all cases: log2 fold change, soluble protein after heating vs DMSO (PISA); higher = thermal stabilisation; K562 cells, 10 uM, 30 min; active = over 0.2 and 3.5 SD of the protein, either way, in both replicates (recomputed)
[1] = compound: C1=CC=C(C=C1)[C@H](COC2=CC3=C(C=C2)NC(=O)N3)NC(=O)C4=CC=CN(C4=O)CC5=CC(=C(C=C5)F)F
Summary of the method: (§1)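 K562 cells at 2×10^6 cells/mL were treated for 30 min with 10 μM compound, and aliquots were heated for 3 min over 48°C-58°C before pooling. Extraction used PBS with 0.5% NP-40 at 4°C, and soluble protein was the supernatant after 21,000xg for 90 min, measured by TMTpro 16plex LC-MS/MS with channel sums equalised. Thermal stability values, relative to control samples and from duplicates, are log2 fold changes.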

[2] = compound: CC1=C(SC2=C1C(=N[C@H](C3=NN=C(N32)C)CC(=O)N)C4=CC=C(C=C4)Cl)C
Summary of the method: as §1

[3] = compound: CC1=C2C(=CC=C1)N=C(N(C2=O)C3=CC=CC=C3C)CN4C=NC5=C(N=CN=C54)N
Summary of the method: as §1

[4] = compound: Cc1sc2c(c1C)C(c1ccc(Cl)cc1)=N[C@@H](CC(=O)OC(C)(C)C)c1nnc(C)n1-2
Summary of the method: as §1

[5] = compound: c1ccc([C@@H]2C[C@H]2NC2CCNCC2)cc1
Summary of the method: as §1

Measured: log2 fold change

DAXX (UniProt Q9UER7)
Sequence of UniProt Q9UER7 (Q9UER7 whole entry, looked up): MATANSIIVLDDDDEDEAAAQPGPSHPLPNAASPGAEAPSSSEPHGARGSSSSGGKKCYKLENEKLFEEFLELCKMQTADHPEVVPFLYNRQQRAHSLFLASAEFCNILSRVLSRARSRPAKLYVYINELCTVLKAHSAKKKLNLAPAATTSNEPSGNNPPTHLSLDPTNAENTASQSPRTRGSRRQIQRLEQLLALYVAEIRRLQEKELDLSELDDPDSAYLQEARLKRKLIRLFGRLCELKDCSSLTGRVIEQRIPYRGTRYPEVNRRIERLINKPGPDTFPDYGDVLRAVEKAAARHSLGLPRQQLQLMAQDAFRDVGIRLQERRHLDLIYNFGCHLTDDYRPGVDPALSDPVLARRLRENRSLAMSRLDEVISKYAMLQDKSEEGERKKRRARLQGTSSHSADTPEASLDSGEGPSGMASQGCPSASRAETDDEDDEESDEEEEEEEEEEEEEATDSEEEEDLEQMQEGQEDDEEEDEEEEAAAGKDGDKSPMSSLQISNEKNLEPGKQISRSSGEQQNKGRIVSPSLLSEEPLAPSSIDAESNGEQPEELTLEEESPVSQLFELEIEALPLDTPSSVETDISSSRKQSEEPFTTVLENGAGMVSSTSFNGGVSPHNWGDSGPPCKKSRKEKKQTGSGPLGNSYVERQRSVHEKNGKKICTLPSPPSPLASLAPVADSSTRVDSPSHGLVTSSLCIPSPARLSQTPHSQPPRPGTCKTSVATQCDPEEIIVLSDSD
inactive: [1] 0.166 | [2] 0.178 | [3] 0.197 | [4] 0.017 | [5] -0.101

ELOVL1 (UniProt Q9BW60)
Sequence of UniProt Q9BW60 (Q9BW60 whole entry, looked up): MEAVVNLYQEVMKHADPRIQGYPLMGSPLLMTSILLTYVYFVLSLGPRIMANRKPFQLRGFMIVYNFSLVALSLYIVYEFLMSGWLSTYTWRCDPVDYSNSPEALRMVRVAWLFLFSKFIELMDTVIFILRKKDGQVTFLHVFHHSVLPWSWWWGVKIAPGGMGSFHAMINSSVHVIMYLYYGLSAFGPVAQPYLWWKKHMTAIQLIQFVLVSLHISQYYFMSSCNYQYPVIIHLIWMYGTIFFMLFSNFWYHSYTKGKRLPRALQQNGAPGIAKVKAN
inactive: [1] -0.16 | [2] 0.145 | [3] 0.045 | [4] -0.134 | [5] -0.05

DDX5 (UniProt P17844)
Sequence of UniProt P17844 (P17844 whole entry, looked up): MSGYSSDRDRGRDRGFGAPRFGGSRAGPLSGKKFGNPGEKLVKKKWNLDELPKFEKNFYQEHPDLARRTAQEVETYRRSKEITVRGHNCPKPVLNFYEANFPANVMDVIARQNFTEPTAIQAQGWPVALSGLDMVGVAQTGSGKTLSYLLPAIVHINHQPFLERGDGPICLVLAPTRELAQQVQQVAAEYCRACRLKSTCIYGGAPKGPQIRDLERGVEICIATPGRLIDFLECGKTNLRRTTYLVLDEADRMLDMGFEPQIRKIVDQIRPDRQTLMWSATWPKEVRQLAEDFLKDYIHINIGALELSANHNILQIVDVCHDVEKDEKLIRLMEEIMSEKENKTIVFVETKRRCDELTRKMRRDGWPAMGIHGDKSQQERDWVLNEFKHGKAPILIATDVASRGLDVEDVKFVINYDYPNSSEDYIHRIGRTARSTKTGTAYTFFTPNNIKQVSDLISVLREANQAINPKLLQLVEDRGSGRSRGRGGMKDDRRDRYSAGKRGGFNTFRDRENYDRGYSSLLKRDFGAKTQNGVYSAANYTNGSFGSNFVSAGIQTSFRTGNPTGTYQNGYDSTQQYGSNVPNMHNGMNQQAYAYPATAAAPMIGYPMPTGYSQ
inactive: [1] -0.061 | [2] 0.008 | [3] 0.067 | [4] -0.027 | [5] 0.038

DNTTIP2 (UniProt Q5QJE6)
Sequence of UniProt Q5QJE6 (Q5QJE6 whole entry, looked up): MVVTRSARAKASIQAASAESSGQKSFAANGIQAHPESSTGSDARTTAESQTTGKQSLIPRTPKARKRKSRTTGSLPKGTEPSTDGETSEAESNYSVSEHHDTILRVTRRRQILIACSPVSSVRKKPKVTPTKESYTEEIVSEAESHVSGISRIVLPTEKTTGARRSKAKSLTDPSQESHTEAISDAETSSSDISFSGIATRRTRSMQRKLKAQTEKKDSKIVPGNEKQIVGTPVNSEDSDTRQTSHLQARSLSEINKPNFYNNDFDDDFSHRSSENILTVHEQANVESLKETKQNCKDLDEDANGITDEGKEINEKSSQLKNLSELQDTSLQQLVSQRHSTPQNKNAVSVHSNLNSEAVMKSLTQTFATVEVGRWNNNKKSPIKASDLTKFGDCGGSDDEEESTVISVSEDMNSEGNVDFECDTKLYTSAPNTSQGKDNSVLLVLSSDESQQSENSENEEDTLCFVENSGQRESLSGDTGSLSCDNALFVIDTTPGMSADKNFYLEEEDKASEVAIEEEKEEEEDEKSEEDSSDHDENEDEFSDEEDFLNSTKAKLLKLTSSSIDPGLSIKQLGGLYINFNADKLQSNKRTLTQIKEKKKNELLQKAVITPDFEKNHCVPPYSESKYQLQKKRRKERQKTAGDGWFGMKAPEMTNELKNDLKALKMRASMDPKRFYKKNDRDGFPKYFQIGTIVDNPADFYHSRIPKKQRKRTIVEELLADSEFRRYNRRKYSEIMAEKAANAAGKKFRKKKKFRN
inactive: [1] -0.068 | [2] -0.117 | [3] -0.021 | [4] 0.087 | [5] 0.132

CUX1 isoform 2 (UniProt Q13948)
Sequence of UniProt Q13948 (Q13948 whole entry, looked up): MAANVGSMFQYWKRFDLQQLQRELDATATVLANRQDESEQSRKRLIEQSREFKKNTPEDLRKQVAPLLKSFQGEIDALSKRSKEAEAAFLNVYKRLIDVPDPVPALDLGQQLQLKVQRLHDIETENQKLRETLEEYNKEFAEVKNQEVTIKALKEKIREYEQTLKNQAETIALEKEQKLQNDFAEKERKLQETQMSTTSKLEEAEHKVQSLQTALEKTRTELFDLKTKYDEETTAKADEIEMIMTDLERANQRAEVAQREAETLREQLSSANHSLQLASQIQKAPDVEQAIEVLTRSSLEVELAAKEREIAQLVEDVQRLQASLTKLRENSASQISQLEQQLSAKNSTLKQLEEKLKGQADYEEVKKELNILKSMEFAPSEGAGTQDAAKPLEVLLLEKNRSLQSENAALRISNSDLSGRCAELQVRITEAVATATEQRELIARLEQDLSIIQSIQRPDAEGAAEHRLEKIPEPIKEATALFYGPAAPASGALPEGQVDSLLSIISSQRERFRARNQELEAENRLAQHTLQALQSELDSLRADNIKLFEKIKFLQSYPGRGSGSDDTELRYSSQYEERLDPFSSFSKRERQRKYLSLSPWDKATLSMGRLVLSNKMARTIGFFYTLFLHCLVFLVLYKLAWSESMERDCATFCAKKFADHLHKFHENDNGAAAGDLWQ
inactive: [1] -0.067 | [2] 0.013 | [3] 0 | [4] 0 | [5] 0.023

EEF1B2 (UniProt P24534)
Sequence of UniProt P24534 (P24534 whole entry, looked up): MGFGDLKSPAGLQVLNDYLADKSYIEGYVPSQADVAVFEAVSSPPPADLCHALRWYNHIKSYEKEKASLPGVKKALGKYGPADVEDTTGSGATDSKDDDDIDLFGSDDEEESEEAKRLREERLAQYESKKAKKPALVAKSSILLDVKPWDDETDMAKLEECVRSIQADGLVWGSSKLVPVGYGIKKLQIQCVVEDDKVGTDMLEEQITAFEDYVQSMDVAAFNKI
inactive: [1] -0.037 | [2] -0.002 | [3] 0.036 | [4] 0.026 | [5] -0.034

DAB2 (UniProt P98082)
Sequence of UniProt P98082 (P98082 whole entry, looked up): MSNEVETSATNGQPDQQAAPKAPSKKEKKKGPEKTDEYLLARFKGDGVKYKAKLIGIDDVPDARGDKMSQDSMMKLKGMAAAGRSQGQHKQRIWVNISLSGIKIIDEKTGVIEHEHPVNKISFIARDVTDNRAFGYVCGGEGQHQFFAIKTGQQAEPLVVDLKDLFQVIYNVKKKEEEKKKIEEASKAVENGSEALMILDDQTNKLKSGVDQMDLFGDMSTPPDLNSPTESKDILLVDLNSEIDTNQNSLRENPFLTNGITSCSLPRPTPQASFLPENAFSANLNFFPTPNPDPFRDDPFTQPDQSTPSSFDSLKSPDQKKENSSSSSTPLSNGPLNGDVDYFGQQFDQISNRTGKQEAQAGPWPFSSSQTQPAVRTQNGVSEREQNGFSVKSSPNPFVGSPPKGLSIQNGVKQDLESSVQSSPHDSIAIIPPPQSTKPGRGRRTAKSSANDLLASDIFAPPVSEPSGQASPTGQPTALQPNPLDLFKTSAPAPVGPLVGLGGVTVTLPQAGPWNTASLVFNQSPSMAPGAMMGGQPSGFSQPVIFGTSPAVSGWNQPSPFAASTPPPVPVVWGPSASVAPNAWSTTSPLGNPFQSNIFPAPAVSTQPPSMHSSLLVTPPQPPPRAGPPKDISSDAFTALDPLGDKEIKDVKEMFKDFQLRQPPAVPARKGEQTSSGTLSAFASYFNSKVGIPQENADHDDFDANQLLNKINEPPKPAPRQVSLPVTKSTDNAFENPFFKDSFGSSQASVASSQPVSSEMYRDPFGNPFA
inactive: [1] -0.039 | [2] 0.051 | [3] 0.1 | [4] 0.121 | [5] 0.094
